Data: PubChem BioAssay (NCI)
“And” between values parts separate entries of the source, which are not always exact repeats. Identical values can stand only once. Compounds without any hit were thinned out: in the full panel of roughly 83,000, 20% have a hit.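 Assay: single dose, 48 h. Readout: percent growth (0 = no net growth; negative = cell death). Active: <10.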 The source made the active and inactive calls.

System: SR leukemia
Assay: NCI-60 one-dose screen, 48 h (100 = growth as untreated, 0 = no growth, -100 = all killed)
Conditions: 10 µM unless noted

SMILES | growth
Cc1ccc(Cl)cc1NC(=O)N/C(N)=N/c1nc2ccccc2s1 | 5.59% (active)
Nc1cc(-c2c[nH]c3ccc(Cl)cc23)nc2cc(-c3c[nH]c4ccccc34)nn12 | 10.2% (inactive)
COc1cc(CNC(=O)C[C@H](C)CCC=C(C)C)ccc1OCc1cn(-c2ccc(Cl)c(Cl)c2)nn1 | 27.1% (inactive)
C[C@@H](Nc1c(C#N)cnc2ccc(-c3cnc4[nH]ncc4c3)cc12)c1ccccc1 | -8.05% (active)
COc1ccc(C2=NN(C(=O)[C@H]3[C@@H](c4ccco4)c4sc(=O)[nH]c4S[C@@H]3C)C(c3ccc4ccccc4c3)C2)cc1 (stereo partly drawn) | 24.8% (inactive)
Cc1cc(C)c2[nH]c(=O)c(C(c3nnnn3Cc3ccc4c(c3)OCO4)N3CCN(C)CC3)cc2c1 (stereo not drawn) | 96.9% (inactive)
COc1ccc(NC(=O)N/N=C/c2c[nH]c3ccccc23)cc1 | 23.4% (inactive)
COc1ccc2[nH]c(O)c(N=NC(=O)c3ccc4nc(-c5ccc(Cl)cc5)[nH]c4c3)c2c1 | 34.2% (inactive)
Cc1ccc(O)cc1Nc1nc(SCCN2CCOCC2)nc2c1cnn2CC(Cl)c1ccc(Br)cc1 (stereo not drawn) | -29.4% (active)
CCOc1ccccc1[C@H]1C(C(=O)c2ccc(Cl)cc2)C2(N[C@@H]1c1ccccc1)C(=O)Nc1ccc(Br)cc12 (stereo partly drawn) | -45.6% (active)
CC1(C)CC(=O)C2=C(C1)OC(N)=C(c1nc3ccccc3[nH]1)C2c1ccc(Cl)cc1 (stereo not drawn) | 41.4% (inactive) and 97.8% (inactive)
COc1ccc(-c2cc(C(=O)N=Nc3c(O)[nH]c4ccc(Cl)cc34)c3ccccc3n2)cc1OC | 103% (inactive)
COc1ccc2c(c1)c(-c1cc(N)n3nc(-c4c[nH]c5ccccc45)cc3n1)cn2C | 6.54% (active)
Cc1ccc2c(c1)nc(-c1ccccc1)n2CC(=O)N=Nc1c(O)[nH]c2ccc(Cl)cc12 | -20.7% (active)
CS(=O)(=O)Nc1cccc(-n2c(COc3ccc(OC(F)(F)F)cc3)nc3ccccc32)c1 | 68.3% (inactive) and 83.2% (inactive)
Oc1ccc(Cl)c(Nc2nc(SCCN3CCOCC3)nc3c2cnn3CC(Cl)c2ccc(Br)cc2)c1 (stereo not drawn) | -26.7% (active)
COc1ccccc1NC(=O)N/N=C/c1c[nH]c2ccccc12 | 14.6% (inactive)
Nc1cccc(-n2c(COc3ccc(I)cc3)nc3ccccc32)c1 | 64.7% (inactive) and 101% (inactive)
O=C1CCC(N2C(=O)c3cccc(NCCCCCC(=O)N4CCN(c5ccc6nc7c(nc6c5C(F)(F)F)C(=O)c5ncccc5C7=O)CC4)c3C2=O)C(=O)N1 (stereo not drawn) | 8.9% (active)

SMILES | growth
OCCn1cc(-c2nc3ccc4[nH]ncc4c3c3c2CCCC3)cn1 | -3.53% (active)
Cc1ccc(N=Nc2c(N)nn3c(-c4cc5cc(Br)ccc5oc4=O)ccnc23)cc1 | 50.2% (inactive)
COc1ccc(C(=O)C[n+]2cccc3c4ccccc4ccc32)cc1 | 34.4% (inactive)
CCCCCCCCCc1ccc(C(=O)Nc2cc(C)ccc2C(=O)OC)cc1 | 90.1% (inactive)
Cc1nc(Nc2ccccn2)sc1C1=NNC(c2ccccc2F)C1 (stereo not drawn) | 12.4% (inactive)
NS(=O)(=O)c1ccc(Nc2nc(N/N=C/c3cc(Br)c(O)c(Br)c3)nc(Nc3ccccc3)n2)cc1 | -12.1% (active)
C=CC(=O)Nc1ccc(C(=O)/C=C/c2ccc(N(C)C)cc2)c(O)c1 | 2.78% (active)
CCCCCCCCc1ccc(C(=O)Nc2cccc(O)c2)cc1 | 29.8% (inactive)
Clc1ccc(-c2nc3c4c(-c5ccccc5)c(-c5ccccc5)n(Cc5ccccc5)c4ncn3n2)cc1 | 5.49% (active)
Nc1nn2c(-c3cc4cc(Br)ccc4oc3=O)ccnc2c1N=Nc1ccc(S(N)(=O)=O)cc1 | 74.4% (inactive)
Cc1ccc(C(=O)Nc2cc(-n3ccnc3)cc(C(F)(F)F)c2)cc1-n1cc(-c2cnc3cccnn23)nn1 | 114% (inactive)
Cc1cccc(C)c1Nc1nnc(-c2c[nH]c3ccccc23)o1 | 91.5% (inactive)
COc1cc(CNC(=O)C[C@H](C)CCC=C(C)C)ccc1OCc1cn(-c2cccc(C(F)(F)F)c2)nn1 | 41.5% (inactive)
CC1=C(C(=O)OCc2ccccc2)C(c2ccc(N(C)C)cc2)n2c(nc3ccccc32)N1 (stereo not drawn) | 46% (inactive)
CCc1ccc(SC2c3cc(OC)ccc3Oc3nc(N)c(C#N)c(N)c32)cc1 (stereo not drawn) | -62% (active)
CCCn1c(NC(=O)c2cccc(C(N)=O)c2)nc2cc(CN3CCCCC3)ccc21 | 41.5% (inactive)
C/C(=N/O)c1ccc(NC(=O)CSc2nnc(-c3ccc(-c4nc5ccc(Cl)cc5[nH]4)cc3)o2)cc1 | 12.3% (inactive)
CC[C@@]12CC(C(=O)OC)=C3Nc4cc5c(cc4[C@@]34CCN(C[C@H]3O[C@H]31)[C@@H]24)[C@@H]1[C@H](O5)[C@@H](O)[C@@]2(CC)CC(C(=O)OC)=C3Nc4cc(O)ccc4[C@@]34CCN1[C@@H]24 | -29.6% (active)
N#Cc1c(-c2ccc(F)cc2)nc(SCc2ccccc2)nc1N1CCNCC1 | -10.3% (active)
